Laboratory results reported in PubChem BioAssay (NCATS).
Inconclusive results are not listed. Values without a mark were called inactive. Activity calls are given as the source filed them. Calls come from the whole dose curve; as a rule, active = well fitted inhibition curve with a large enough effect; inconclusive = small, poorly fitted or top-dose-only effect; inactive = flat fitted curve, though single readings scatter.

biological target: Calcium and integrin-binding protein 1 (Homo sapiens) (UniProt Q99828); assay: Primary qHTS for Identification of Calcium Integrin Binding Protein 1 (CIB1) Competitor (AID 1508620); conditions: CIB1-GST / FITC-alphaIIb peptide fluorescence polarization; series mostly up to 57.7 µM; activity change, negative = inhibition: at the top concentration;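 for activity change, negative = inhibition: GST tagged CIB1 binding a fluorescein labelled alphaIIb integrin peptide tracer; top concentration of the series differs between compounds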
How it was run: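 CIB1-GST (1 uM final) and compound incubated 15 min at room temperature before adding FITC-alphaIIb peptide tracer (100 nM final). Competition for binding read by fluorescence polarization (ex 480, em 540) after another 15 min at room temperature.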
% is set by controls: 0 for no effect and ±100 for the full control effect; potency is the fitted concentration of half-maximal effect.

Chain of Calcium and integrin-binding protein 1 (Homo sapiens) (Q99828 whole entry, looked up): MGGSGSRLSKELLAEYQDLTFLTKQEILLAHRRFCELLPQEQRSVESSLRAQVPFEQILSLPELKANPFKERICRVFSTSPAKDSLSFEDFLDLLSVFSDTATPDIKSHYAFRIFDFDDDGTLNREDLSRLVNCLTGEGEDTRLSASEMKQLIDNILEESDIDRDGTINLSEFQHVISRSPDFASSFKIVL

With `CC(NC(=O)CC(=O)O)c1nc2ccccc2c(=O)[nH]1` (centres undefined) the Potency was 28.2 µM (active).
With `CO/N=C(/C(=O)N[C@@H]1C(=O)N2C(C(=O)O)=C(CSC(=O)c3ccco3)CS[C@H]12)c1csc(N)n1` the Potency was “inactive”.

Point of comparison: `C=C1CC2[C@]3(C)C(=C(O)C(=O)[C@@]2(C)[C@]2(C(=O)OC)C(=O)C(C)OC(=O)[C@@]12C)C(C)(C)C(=O)CC3O` (some centres undefined), “activity change, negative = inhibition” value -4.56%. Against it:
- C[C@@H]1O[C@@H](OC[C@H]2O[C@@H](OCCc3ccccc3)[C@H](O)[C@@H](O)[C@@H]2O)[C@H](O)[C@H](O)[C@H]1O — higher, 4.77%
- COC1(CC(C)C)NC(=O)C(O)(Cc2ccccc2)NC1=O (centres undefined) — higher, 1.37%
- OC[C@H]1O[C@@H](Oc2ccc3c(c2)OC[C@H]2c4cc5c(cc4O[C@@H]32)OCO5)[C@H](O)[C@@H](O)[C@@H]1O — higher, -0.311%
- C=C1CCC2C(OC(=O)C2(O)COC(C)=O)C2C(=C)C(O)CC12 (centres undefined) — lower, -14.8%
- CC1=CC(=O)CC(C)(CO[C@@H]2O[C@H](CO)[C@@H](O)[C@H](O)[C@H]2O)C1(O)/C=C/C(C)=C/C(=O)O (some centres undefined) — higher, 1.4%
- O=C(O)CCc1cccc(O[C@@H]2O[C@H](CO)[C@@H](O)[C@H](O)[C@H]2O)c1O — lower, -4.98%
- CC(=O)OC1C(O)CC(O[C@@H]2O[C@H](CO)[C@@H](O)[C@H](O)[C@H]2O)C2CCC3C(=O)OC(c4ccoc4)CC3(C)C21 (some centres undefined) — lower, -6.48%
- C=C1CCC2C(C)(C)C(O)CCC2(C)C1CCC(C)CCOC(=O)CCC(=O)O (centres undefined) — lower, -8.6%
- C=C1[C@H]2CC[C@]3(O)[C@@](CC[C@@H]4[C@](C)(C(=O)O)CCC[C@]43C)(C2)[C@H]1OC(=O)/C(C)=C\C — higher, 0.2%
- CCC(C)/C=C(C)/C=C/C1=CC2=C(Cl)C(=O)C(C)(OC(C)=O)C(=O)C2=CN1CCCC(=O)O (centres undefined) — lower, -8.58%
- COC(=O)[C@@]1(O)C=CC[C@@H]2[C@@]3(C)C[C@@H](c4ccoc4)OC(=O)[C@H]3CC[C@]21C — higher, -1.71%
- CC(=O)OC[C@]1(O)[C@H]2[C@H](OC(=O)CC(C)C)OC=C(CO[C@@H]3O[C@H](CO)[C@@H](O)[C@H](O)[C@H]3O)[C@H]2C[C@@H]1O — higher, 1.32%
- C=CC1C(O[C@@H]2O[C@H](CO)[C@@H](O)[C@H](O)[C@H]2O)OC=C(C(=O)OC)C1Cc1nccc2c1[nH]c1ccccc12 (some centres undefined) — lower, -4.67%

Point of comparison: `CC1(C)C(O)CCC2(C)C1C(O)C=C1COC(=O)C12O` (centres undefined), “activity change, negative = inhibition” value 3.73% [at 114 µM]. Against it:
- COC1CC(=O)CCC(C)OC(=O)CC1O (centres undefined) — lower, -3% [at 114 µM]
- C=C1CCC2[C@@](C)(C=O)CCC[C@]2(C)[C@H]1CC/C(C)=C/CO (some centres undefined) — lower, -6.52% [at 114 µM]
- Nc1nonc1C(=Nc1ccc(F)c(Cl)c1)NO — lower, 3.26% [at 114 µM]
- COC1=CC(=O)O[C@@H](/C=C/c2ccccc2)[C@@H]1O — lower, 1.26% [at 114 µM]
- CC1CCC2C(C(=O)O)=CC3CC(C)(C)CC132 (centres undefined) — lower, -6.95% [at 114 µM]
- CC1CCC2C(C)(C)CC(C)(CO)C2(O)C1C(=O)O (centres undefined) — lower, 2.54% [at 114 µM]
- CC1C(=O)CC2C3C(O)CC(C(=O)O)C12CC3(C)C (centres undefined) — lower, 0.24% [at 114 µM]
- COc1cccc(-n2nc(C(=O)O)cc2-c2ccc(C3CCCCC3)c(Cl)c2)c1 — lower, -3.91% [at 114 µM]
- C[C@@H]1C(=O)O[C@H]2[C@H]1CC[C@@]1(C)C(=O)C=C[C@](C)(O)[C@H]21 — lower, 2.36% [at 114 µM]
- COc1ccc([C@H]2Cc3cccc(O)c3C(=O)O2)cc1 — lower, -2.8% [at 114 µM]

Point of comparison: `CC(C)CC(=O)O[C@@H]1OC=C(CO[C@@H]2O[C@H](CO[C@@H]3O[C@H](CO)[C@@H](O)[C@H](O)[C@H]3O)[C@@H](O)[C@H](O)[C@H]2O)[C@H]2C[C@H](O)[C@@H](CO)[C@@H]12`, “activity change, negative = inhibition” value -3.51% [at 30.2 µM]. Against it:
- C/C=C1/[C@H](O[C@@H]2O[C@H](CO)[C@@H](O)[C@H](O)[C@H]2O)OC=C(C(=O)OC)[C@H]1CC(=O)O[C@@H]1O[C@H](CO)[C@@H](O)[C@H](O)[C@H]1O — higher, 4.09% [at 30.2 µM]
- COc1ccc(/C=C/C(=O)O[C@@H]2[C@@H](O)[C@H](C)O[C@@H](OC3C4C=COC(O[C@@H]5O[C@H](CO)[C@@H](O)[C@H](O)[C@H]5O)C4C4(CO)OC34)[C@@H]2O)cc1OC (some centres undefined) — higher, 2.85% [at 30.2 µM]
- CC1(CO)CC[C@]2(C(=O)O[C@@H]3O[C@H](CO)[C@@H](O)[C@H](O)[C@H]3O)CC[C@]3(C)C(=CCC4[C@@]5(C)C[C@H](O)[C@H](O[C@@H]6OC[C@@H](O)[C@H](O)[C@H]6O)[C@@](C)(CO)C5CC[C@]43C)C2C1 (some centres undefined) — higher, 5.66% [at 30.2 µM]
- C[C@@H](OC(=O)/C=C/c1ccc(O)cc1)C1=C[C@]2(C=C[C@@H]3C(C(=O)O)=CO[C@@H](O[C@@H]4O[C@H](CO[C@@H]5O[C@H](CO)[C@@H](O)[C@H](O)[C@H]5O)[C@@H](O)[C@H](O)[C@H]4O)[C@@H]32)OC1=O — higher, 2.59% [at 30.2 µM]
- CC1OC(OC2C(C)OC(OC3C(OC(=O)/C=C/c4ccc(O)cc4)C(CO)OC(OC4(COC(=O)/C=C/c5ccc(O)cc5)OC(CO)C(O)C4O)C3OC3OCC(O)(CO)C3O)C(O)C2O)C(O)C(O)C1O (centres undefined) — higher, 0.727% [at 30.2 µM]
- COc1cc([C@H]2OC[C@]3(OC(C)=O)[C@@H](c4ccc(O[C@@H]5O[C@H](CO)[C@@H](O)[C@H](O)[C@H]5O)c(OC)c4)OC[C@H]23)ccc1O — higher, -1.4% [at 30.2 µM]
- C/C=C(\C)C(=O)OC[C@H]1O[C@H](O[C@H]2O[C@H](CO)[C@@H](OC(=O)/C(C)=C/C)[C@H](O)[C@H]2O[C@@H]2O[C@H](CO)[C@@H](O)[C@H](O)[C@H]2O)[C@H](O[C@@H]2O[C@H](CO)[C@@H](O)[C@H](O)[C@H]2O)[C@@H](O)[C@@H]1O — higher, 1.32% [at 30.2 µM]
- C/C=C(\C)C(=O)O[C@H]1[C@H](O)[C@]2(COC(C)=O)[C@H](O)C[C@]3(C)C(=CCC4[C@@]5(C)CC[C@H](O[C@@H]6O[C@H](C(=O)O)[C@@H](O[C@@H]7O[C@H](CO)[C@@H](O)[C@H](O)[C@H]7O)[C@H](O)[C@H]6O[C@@H]6O[C@H](CO)[C@@H](O)[C@H](O)[C@H]6O)[C@](C)(CO)C5CC[C@]43C)[C@@H]2CC1(C)C (some centres undefined) — higher, 1.85% [at 30.2 µM]
- CC(=O)O[C@@H]1C[C@@]23C[C@@]24CC[C@H](OC2OC[C@@H](O)[C@H](O)[C@H]2O)C(C)(C)[C@@H]4CC[C@H]3[C@]2(C)CC3OC4(C[C@@H](C)C3[C@@]12C)OCC1(C)OC14 (some centres undefined) — higher, -2.72% [at 30.2 µM]

Point of comparison: `C/C=C(\C)C(=O)O[C@@H]1CC2[C@@H](CC=C3C[C@@H](O[C@H]4C[C@H](OC)[C@H](O[C@H]5C[C@H](OC)[C@H](O[C@H]6C[C@H](OC)[C@H](O[C@H]7C[C@@H](OC)[C@H](O[C@@H]8O[C@H](CO)[C@@H](O)[C@H](O)[C@H]8O)[C@@H](C)O7)[C@@H](C)O6)[C@@H](C)O5)[C@@H](C)O4)CC[C@@]32C)[C@@]2(O)CC[C@H](C(C)=O)[C@@]12C` (some centres undefined), activity change, negative = inhibition 0.036% [at 12.4 µM]. Against it:
- CC(=O)O[C@@H]1[C@H](O[C@@H]2O[C@H](CO)[C@@H](O)[C@H](O)[C@H]2O)[C@@H](O[C@@H]2O[C@@H](C)[C@H](O)[C@@H](O[C@@H]3O[C@H](CO)[C@@H](O)[C@H](O)[C@H]3O)[C@H]2O)[C@H](OC(=O)C23CCC4(C)C(=CCC5C6(C)CC(O)C(O[C@@H]7O[C@H](C(=O)O)[C@@H](O)[C@H](O)[C@H]7O)C(C)(C(=O)O)C6CCC54C)C2CC(C)(C)CC3O)O[C@@H]1C (some centres undefined) — higher, 4.49% [at 12.4 µM]
